Out of some 120,000 compounds screened, about 840 (0.7%) were called active.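 The calls were made as follows: active = inhibition above the batch mean plus 3 SD, and confirmed as a hit on visual image review (cut at about 43% in these data); inconclusive = passes the inhibition cutoff but fails visual image review; inactive = the rest.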 The entries come from a sample that favours actives as a whole.

The nature of the experiment: E-selectin induction blockers in HUVEC – imaging, immunofluorescence, high content, primary screen (AID 1246).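 Also: 0% = TNF-stimulated DMSO wells and 100% = unstimulated control wells.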 To be noted: HUVEC TNFa-induced E-selectin immunofluorescence, at 2 µM, hits give high values.
In the case of `O=C(Nn1cnc2ccccc2c1=O)c1ccc([N+](=O)[O-])cc1Cl`, the inhibition was -17% (inactive).

Turning to `COc1cc(/C=N/Nc2ccc(C)cc2)cc(Br)c1O`, the inhibition is -4.64% (inactive).

Consider `Cn1c(-c2ccc(F)cc2)cnc1SCC(=O)NNC(=O)Cc1ccccc1`, for which the inhibition is -21.1% (inactive).

On to `COc1cccc(C(=O)Oc2cc(C)[nH]c(=O)c2[N+](=O)[O-])c1`, for which the inhibition is 21.9% (inactive).

With `O=c1cc(O)c(-c2cccc(C(F)(F)F)c2)c(Cl)[nH]1`, the inhibition was 14.3% (inactive).

`CCN(C(=O)CN1CCN(Cc2ccccc2)CC1)c1c(N)n(Cc2ccccc2)c(=O)[nH]c1=O`: the inhibition is -54.5% (inactive).

On to `COc1cc(C=O)c(Br)cc1OCC(=O)NCc1ccccc1`, for which the inhibition is -19% (inactive).

As for `C/[N+]([O-])=C\c1ccc([N+](=O)[O-])o1`, the inhibition was -20.9% (inactive).

Regarding `COc1ccc(CN2CCNC(=O)C2CC(=O)N(C)Cc2ccccn2)cc1OC` (centres undefined), the inhibition was -8.81% (inactive).

Consider `C=CCN(CC=C)C(=O)COC(=O)c1n[nH]c2ccccc12`, for which the inhibition is -73.3% (inactive).

Take `Cn1cc(-c2ccccc2)cc(C#N)c1=O`: the inhibition was 3.87% (inactive).

On to `COc1ccc(NC(=O)CN2C(=O)CSC2=O)cc1`, for which the inhibition is -1.6% (inactive).

On to `COc1ccccc1CCNC(=O)c1cnccn1`, for which the inhibition was 70.2% (active).

In the case of `CCCCN(CC(=O)NC(C)(C)C)C(=O)C(=O)Nc1ccc2c(c1)OCCO2`, the inhibition is -8.58% (inactive).

Consider `O=S(=O)(NCCNS(=O)(=O)c1ccccc1)c1ccccc1`, for which the inhibition was -9.47% (inactive).

Regarding `Cc1nccn1CCCNC(=O)CC1C(=O)NCCN1Cc1ccc(Cl)c(F)c1` (centres undefined), the inhibition was -5.16% (inactive).

With `CSc1nc2nc(-c3cccc(C(F)(F)F)c3)ccn2n1`, the inhibition is -26.4% (inactive).

Turning to `Cc1ccc(C(=O)N/C(=C\c2cccs2)C(=O)NCCc2ccccn2)cc1C`, the inhibition is -0.32% (inactive).

For `COCCN(C(=O)CCC(=O)Nc1nccs1)C(C(=O)NC(C)(C)C)c1ccc(Cl)cc1` (centres undefined), the inhibition was 19.2% (inactive).

Take `O=C(O)CCC(=O)NCc1ccc2[nH]c3c(c2c1)CCCC3`: the inhibition was -12% (inactive).

With `COc1ccc(F)c(-c2nc(CN3CCC(c4ccccc4)CC3)c(C)o2)c1`, the inhibition is -28.7% (inactive).

In the case of `CCCCC(CC)CNC(=O)C(=O)C1C(=O)Nc2ccccc21` (centres undefined), the inhibition is -10.1% (inactive).

For the compound `CCn1c(COc2ccccc2)nnc1SCC(=O)NCc1ccco1`, the inhibition is -14.4% (inactive).

For the compound `CC12CCC(C(=O)N(NC(=O)c3ccccc3O)C1=O)C2(C)C` (centres undefined), the inhibition is -1.25% (inactive).

In the case of `O=C(CCC(=O)Nc1ccccc1)N/N=C/c1ccccc1F`, the inhibition is -1.59% (inactive).

On to `Cc1ccc(CNC(=O)c2cccnc2Cl)cc1`, for which the inhibition is -5.85% (inactive).

Regarding `CC(=O)Nc1ccc(C(=O)OCC(=O)Nc2ccc([N+](=O)[O-])cc2C(F)(F)F)cc1`, the inhibition was -7.06% (inactive).

With `COc1ccc(C2N=C(N)N=C(N)N2c2ccccc2)cc1OC` (centres undefined), the inhibition was 62.9% (active).

Take `O=C(O)/C=C/c1ccc(OCCCF)cc1`: the inhibition is -53.3% (inactive).

On to `CN1CCC(OC(=O)COc2ccc(Cl)cc2Cl)CC1`, for which the inhibition was 12.5% (inactive).

For the compound `Cc1cnc(C(=O)OCC(=O)NCCCc2ccccc2)cn1`, the inhibition was -18.2% (inactive).

Take `Cc1cc(C)n2nc(SCC(N)=O)nc2n1`: the inhibition was -29.9% (inactive).

`N#CC1=C(N)Oc2[nH]c(=S)[nH]c(=O)c2C12C(=O)Nc1ccccc12` (centres undefined): the inhibition was -26.7% (inactive).

For `CCOC(=O)N1CCN(C(=O)CSc2nc(C)nc3c2c(=O)n(C)c(=O)n3C)CC1`, the inhibition was -25% (inactive).

For `Cc1cc(Cl)ccc1N1C(=O)CC(SCCC(=O)O)C1=O` (centres undefined), the inhibition was -14% (inactive).

Consider `COc1ccc(Sc2nc(-c3ccccc3)ncc2OC)cc1`, for which the inhibition was -16.9% (inactive).

For the compound `O=C(NCC1CCCO1)C1CCN(C2CCN(C(=O)C3CCCCC3)CC2)CC1` (centres undefined), the inhibition is 13% (inactive).

Consider `CCC(C)(C)NC(=O)CN(C(=O)C(=O)Nc1ccc2c(c1)OCCO2)C(C)(C)CC`, for which the inhibition was -8.58% (inactive).

Turning to `COc1ccccc1CCNC(=O)CSc1nnc2ccc(-c3cccnc3)nn12`, the inhibition was 23.9% (inactive).

Turning to `COc1ccc(NC(=O)c2ccc(OC)cc2)cc1`, the inhibition was -30.5% (inactive).

In the case of `O=C(CSc1nc2ccccc2c(=O)n1CCCO)N1CCc2ccccc21`, the inhibition is -7.95% (inactive).

In the case of `COc1ccc(OCC(=O)Nc2ccc(N3CCC(C)CC3)cc2)cc1`, the inhibition is -61.5% (inactive).

As for `CN1CCN(CCCCOc2ccccc2-c2ccccc2)CC1`, the inhibition was -23.6% (inactive).

Turning to `COCc1ccc(C(=O)N2CCc3c([nH]c4ccccc34)C2c2ccccn2)s1` (centres undefined), the inhibition is 4.79% (inactive).

For the compound `CCCC(C)C(=O)NCc1ccncc1` (centres undefined), the inhibition is 0.76% (inactive).

In the case of `CCc1ccccc1NC(=S)N(CCN1CCCCCC1)Cc1ccco1`, the inhibition is -12.7% (inactive).

For `Cc1ccc(OCC(=O)Nc2ccc(S(=O)(=O)Nc3ccccn3)cc2)cc1`, the inhibition is -18.7% (inactive).

Turning to `CCOC(=O)N1CCC(=NNC(N)=O)CC1`, the inhibition was -34.9% (inactive).

Turning to `Cc1cc(NC(=O)CCC(=O)N(CC(=O)NCC2CCCO2)c2ccccc2C)no1` (centres undefined), the inhibition was 66.4% (active).

Consider `CC1CCCN(CC(O)COc2ccc3c(c2)OCO3)C1` (centres undefined), for which the inhibition was 11.9% (inactive).

For the compound `COc1cccc(C(=O)N2CCCC(CCC(=O)NCc3ccc(F)c(F)c3)C2)c1` (centres undefined), the inhibition is -27.8% (inactive).

Take `O=C(Nc1cccc(F)c1)N1C2CCC1CC(O)(c1cccnc1)C2` (centres undefined): the inhibition is -22.6% (inactive).

Consider `Cc1cccc(C(=O)NNC(=O)c2cccc([N+](=O)[O-])c2)c1`, for which the inhibition was -0.72% (inactive).

As for `Cc1ccc(N2CCN(/N=C/c3cccs3)CC2)cc1`, the inhibition was 58.4% (active).

For the compound `CC(=O)N1CCN(S(=O)(=O)c2c(F)cc(F)c(Cl)c2F)CC1`, the inhibition is -26.7% (inactive).

In the case of `N/C(Cc1ccc([N+](=O)[O-])cc1)=N\OC(=O)COc1ccc2ccccc2c1`, the inhibition was 62.5% (active).

With `O=c1[nH]c2cccnc2n(CCNc2ncc(C(F)(F)F)cc2Cl)c1=O`, the inhibition was -0.32% (inactive).

As to `CC(=O)c1cnc(-c2ccccc2)s1`, the inhibition is -23.3% (inactive).

For the compound `COc1ccc(NC(=O)/C(Cl)=C(/Cl)S(=O)Cc2ccc(C)cc2)cn1` (centres undefined), the inhibition was 27.8% (inactive).

On to `Cc1c(Br)c([N+](=O)[O-])nn1CC(=O)N1CCN(Cc2ccccc2)CC1`, for which the inhibition was 8.51% (inactive).

On to `COc1ccc(-c2nc3cnccn3c2NC(C)(C)CC(C)(C)C)cc1O`, for which the inhibition is 78.6% (active).

Consider `CSc1ncccc1C(=O)N1CCCC(CCC(=O)NCc2ccccc2F)C1` (centres undefined), for which the inhibition is -22.4% (inactive).

In the case of `Cn1c(=O)cc(OCCCC(=O)N2CCN(c3ccccn3)CC2)c2ccccc21`, the inhibition is -12.9% (inactive).

`CCc1nnc(NC(=O)CCCSc2nc3ccccc3[nH]2)s1`: the inhibition was -35.3% (inactive).

For the compound `CC1CCC2(CC1)NC(=O)N(Cc1nnc(-c3cccs3)o1)C2=O` (centres undefined), the inhibition was -9.64% (inactive).

With `CCC(C)CN1CCC(CO)(Cc2ccccc2Cl)CC1` (centres undefined), the inhibition was -16.5% (inactive).

As to `Cc1ccc2c(Cl)c(C(=O)Nc3nn[nH]n3)sc2c1`, the inhibition was 13% (inactive).

`COc1ccc(Cc2nnc(NC(=O)Cc3cccs3)s2)cc1`: the inhibition is 83.6% (active).

Consider `OCCNCCOc1ccc(Cl)c(Cl)c1`, for which the inhibition is 75.2% (active).

Regarding `Cc1ccc(CN2CCN(Cc3ccc4ncccc4c3)CC2CCO)cc1` (centres undefined), the inhibition was -11.2% (inactive).

Turning to `COc1ccc(CS(=O)/C(Cl)=C(/Cl)C(=O)Nc2ccc(OC)nc2)cc1` (centres undefined), the inhibition was 99.4% (active).

Turning to `CCCNc1ncnc2sc(C)c(C)c12`, the inhibition was 99.7% (active).

Regarding `COc1ccc(Cn2c(=O)cc(C)[nH]c2=S)cc1`, the inhibition was 5.51% (inactive).

In the case of `Cn1c(SCC(=O)Nc2ccc(Br)cc2F)nnc1-c1ccco1`, the inhibition was -23.6% (inactive).

The inhibition is the drop in the measured response relative to a control, in per cent.

Values taken from PubChem BioAssay AID1246 (Columbia University Molecular Screening Center, 2008).
